Hits are enriched below; roughly 15% of the tested compounds scored in any of these assays.
HCV inh = qHTS Assay for Inhibitors of Hepatitis C Virus (HCV) | Huh7.5.1 HCVcc-Cre infection, luciferase reporter, 44 h | Potency, µM (doses to about 41.8 µM), for inactives: top-dose activity change, negative = inhibition, hits mostly inhibitors | 340,000 tested, 3.4% active | AID 651820, 2012; note: potency is the fitted concentration of half-maximal effect; % is set by controls: 0 for no effect and ±100 for the full control effect
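1,000 cells/well; 4 h culture; + compound; + HCVcc-Cre (~0.5 moi); 44 h; luciferase substrate, RT 15 min; read 15 sec.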
Sm TGR inh = qHTS Assay for the Inhibitors of Schistosoma Mansoni Peroxiredoxins; Schistosoma mansoni thioredoxin glutathione reductase (TGR), Q962Y6; purified TGR, DTNB reduction, TNB absorbance 405 nm; Potency, µM (highest dose often 114 µM), inactives show at the highest dose activity change, negative = inhibition, hits mostly inhibitors; 360,000 tested, 3% active; AID 485364, 2010; note: potency is the fitted concentration of half-maximal effect; % is set by controls: 0 for no effect and ±100 for the full control effect; nearly all actives have a fitted effect of over 60% in size
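TGR 20 nM + NADPH 100 uM (dispensed conc.), cpd preinc 15 min RT; start with NADPH (500 uM addition) then DTNB (15 mM addition). Kinetic TNB absorbance, 405 nm filter. Four-parameter Hill fit across titration.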
HCMV inh = qHTS Assay for inhibitors of the human cytomegalovirus (HCMV); HFF cells, HCMV-luciferase reporter, 72 h; stronger effect = lower value; activity change, negative = inhibition, % at 57.5 µM; 410,000 tested, 4.5% active; AID 1259415, 2018; in the data active = activity change below about -60%; inconclusive = no clear call, values can overlap the other calls; inactive = above about -39%; note: % is set by controls: 0 for no effect and ±100 for the full control effect
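After 16 h attachment at 37C, HFF cells received test compound and HCMV-luciferase (1 PFU/cell); reporter luminescence read 72 h later, data normalized against buffer-only and known inhibitor Salinomycin.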
Pf growth 48h = Primary qHTS for delayed death inhibitors of the malarial parasite plastid, 48 hour incubation | P. falciparum luciferase growth in erythrocytes, 48 h | Potency, µM (series often up to 28.7 µM), without a hit: at the top dose activity change, negative = inhibition, most hits filed as inhibitors | 310,000 tested, 5.9% active; note: potency is the fitted concentration of half-maximal effect; % is set by controls: 0 for no effect and ±100 for the full control effect
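Read-out is firefly luciferase luminescence from an integrated reporter in P. falciparum, so falling signal marks reduced parasite growth. Infected erythrocytes were at 2% hematocrit and 0.1% parasitemia (final) in Albumax-supplemented RPMI 1640.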
Pf growth 96h = Primary qHTS for delayed death inhibitors of the malarial parasite plastid, 96 hour incubation | P. falciparum luciferase reporter growth, 96 h | 320,000 tested, 6.9% active | Potency, µM (titrated, usually from 28.7 µM), for the others: top-dose activity change, negative = inhibition, actives largely listed as inhibitors; note: potency is the fitted concentration of half-maximal effect; % is set by controls: 0 for no effect and ±100 for the full control effect
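Two parasite generations (96 h, 37 C, 5% CO2) of compound exposure in infected erythrocytes (0.05% parasitemia, 2% hematocrit). Luciferase-reporter P. falciparum; decreased luminescence indicates inhibited growth, aimed at apicoplast-acting delayed death.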
SARS PLpro yeast-1 = qHTS of Yeast-based Assay for SARS-CoV PLP | 330,000 tested, 0.19% active | Potency, µM (doses to about 32.9 µM), for inactives: at the top dose activity, positive = growth rescue, most hits filed as activators | S. cerevisiae expressing SARS-CoV PLpro, growth rescue; calls by dose curve; note: potency is the fitted concentration of half-maximal effect; 0% is about no effect; nearly all actives have a fitted effect of over 55% in size
SARS PLpro yeast-2 = qHTS of Yeast-based Assay for SARS-CoV PLP: Hit Validation; shares compounds with SARS PLpro yeast-1; AID 652038, 2013; calls only; yeast expressing SARS-CoV PLpro, growth phenotype rescue; 1,000 tested, 19% active; call rule not given here
The depositor's hits bear a star; i = inactive; ? = inconclusive; . = no result shown; + = active, no number. Unless noted, calls come from the whole dose curve; as a rule, active = well fitted curve in the direction sought with a large enough effect; inconclusive = small, poorly fitted or top-dose-only effect, or another doubt; inactive = no such curve, though single readings can be large; an effect the other way counts as inactive or inconclusive.

SMILES	HCV inh	Sm TGR inh	HCMV inh	Pf growth 48h	Pf growth 96h	SARS PLpro yeast-1	SARS PLpro yeast-2
Cc1cc(C)cc(-n2c(C)cc(C(=O)C(=O)Nc3ccccc3F)c2C)c1	.	-4%	19	.	.	.	.
CCOc1ccc(OCC)c(NC(=O)Cn2ncc3c4ccccc4n(Cc4ccccc4)c3c2=O)c1	.	-5%	-12	.	.	.	.
CCc1ccccc1NC(=O)CN1CCN(C(=O)c2ccc(OCc3cn4ccccc4n3)cc2)CC1	?	-5%	-4	?	?	?	i
CC(=O)Nc1sc2c(c1C(c1ccccn1)N1CCN(C)CC1)CCCC2 (configuration not stated)	12%	-9%	-27	-25%	?	3%	.
O=C(CN1CCCc2ccccc21)N/N=C/c1c(O)ccc2ccccc12	10µM*	-8%	-98*	?	?	10µM*	i
O=C(O)CSc1c(-c2ccccc2)c2cc(Cl)ccc2[nH]c1=O	46%	-2%	-34	10%	-10%	?	i
Cc1ccccc1-c1cnc2c(c1)C(=O)N([C@@H](C)CO)C[C@@H](C)[C@H](CN(C)Cc1ccccc1F)O2	.	.	-3	.	.	.	.
O=S(=O)(Cc1cnc(Cl)s1)c1ccccc1	7%	0%	-15	4%	12%	13µM*	i
CCn1cc(CNC(=S)Nc2cccc3ccccc23)cn1	?	-30%	-14	-6%	-11%	0%	.
Cc1ccnn1C(C)C(=O)O (configuration not stated)	1%	-17%	26	1%	-5%	3%	.
O=C1/C(=C/c2cccs2)N=C(c2cccs2)N1Nc1ccccc1	14µM*	2%	?	20%	.	?	i
N=c1n(CCCOc2ccccc2Cl)c2ccccc2n1CC(N)=O	-16%	8%	-40	?	?	1%	.
CCc1ccccc1NC(=S)N(CCCN1CCOCC1)Cc1cccs1	-2%	18%	49	-17%	2.6µM*	?	i
CC(=O)Nc1cccc(OCCOc2cccc([N+](=O)[O-])c2)c1	-20%	.	-29	.	.	.	.
CCCNC(=O)c1c(NC(=O)c2ccccc2F)sc2c1CCCCC2	.	10%	-6	.	.	.	.
Nc1nc(SCC(=O)OCc2ccccc2)[nH]c(=O)c1NC(=O)c1ccco1	12%	0%	?	10%	1%	?	i
CCOC(=O)C1(C)CCCCN1C(=O)c1ccc(F)c(C)c1 (configuration not stated)	.	.	5	.	.	.	.
O=C(CN1CCCCC1)N1CCCc2ccccc21	23%	-5%	20	.	20%	3%	.
O=C(c1cn(CCOc2ccc(Cl)cc2)c2ccccc12)C1CCCCC1	.	1%	-7	.	.	.	.
CCCCN(CC)CCCNC(=O)c1ccc(CS(=O)(=O)c2ccccc2C)o1	15%	3%	-34	27%	-1%	1%	.
COc1ccc(C(=O)CSc2nnc(NC(=O)C3CC(=O)N(c4ccccc4)C3)s2)cc1 (configuration not stated)	15%	-3%	23	12%	-27%	?	?
Cc1ccc(S(=O)(=O)N(C)C[C@@H]2Oc3ccc(NC(=O)Nc4cccc5ccccc45)cc3C(=O)N([C@H](C)CO)C[C@H]2C)cc1	-12%	.	-9	.	.	5µM*	i
COc1ccc(C2=COc3ccccc3C(=O)N2)cc1	-13%	7%	?	9%	7%	-7%	.
FC(F)(F)c1ccc(Nc2cc3c(cn2)ncn3CC2CC2)cc1	.	.	7	.	.	.	.
COc1cc(N)c(Cl)cc1C(=O)OCC(=O)N1CCCCCC1	-4%	22%	-12	2%	-8%	-1%	.
SMILES	HCV inh	Sm TGR inh	HCMV inh	Pf growth 48h	Pf growth 96h	SARS PLpro yeast-1	SARS PLpro yeast-2
CCc1ccc(NC(=O)CSc2nc(-c3ccccc3Cl)nc3c2Cc2c(CO)cnc(C)c2O3)cc1	.	-34%	-15	.	.	.	.
Cc1cccn2c(=O)cc(COc3ccc(NC(=O)c4cccc(F)c4)cc3)nc12	.	-1%	-12	.	.	.	.
CCOc1ccccc1CNC(=O)CCNC(=O)Cn1ccc2ccccc2c1=O	-25%	-8%	7	11%	4%	?	i
COc1ccc(C2=CC(=O)CCC2)cc1	9%	.	-5	.	.	.	.
Cc1ccccc1OCc1n[nH]c(=S)n1Cc1ccccc1	13%	-21%	-38	1%	?	?	?
CCc1sc(N)nc1-c1ccccc1	-8%	-1%	-18	-1%	?	?	i
CCCCNC(=O)C1CCN(S(=O)(=O)c2c(C)noc2/C=C\c2ccc(OC)cc2)CC1	-3%	8%	8	.	10µM*	?	+
COc1ccccc1NC(=O)Cn1c(C)cc(=O)c2cccc(OC)c21	?	-4%	-10	?	?	0%	.
CN(C)c1ccc(-c2nc3ccccn3c2/N=C/c2ccc(Br)cc2)cc1	25%	8%	?	?	-54%	.	i
O=C(Nc1ccccn1)c1ccc([N+](=O)[O-])o1	?	-26%	.	?	?	10µM*	i
CCOC(=O)CSc1nc2ccccc2c(=O)n1C	5%	-18%	-27	?	-20%	?	i
Nc1nc(CN2CCN(c3cccc(Cl)c3)CC2)nc(N2CCCc3ccccc32)n1	6%	-25%	32	?	.	-3%	.
CCc1ccc(N2C(=O)CN(Cc3cc(OC)c(OC)c(OC)c3)C2=S)cc1	?	-9%	-3	4%	-19%	4%	.
Cc1ccc(CN(C)C(=O)C2CCC(=O)N(CCc3ccccc3)C2)o1 (configuration not stated)	12%	13µM*	59	-3%	?	?	i
O=C(CCn1cnc(-c2ccccc2)c1-c1ccccc1)N/N=C/c1ccccc1O	?	0%	?	0%	0%	10µM*	i
C[C@H](CO)N1C[C@H](C)[C@@H](CN(C)Cc2ccc(-c3ccccc3)cc2)Oc2c(NC(=O)Nc3ccc4c(c3)OCO4)cccc2C1=O	?	.	-23	.	.	11µM*	i

Screens: PubChem, National Center for Advancing Translational Sciences (NCATS)
